Bioassay records from PubChem BioAssay.
CYP2C19 inhib = human CYP2C19 inhibition; P33261; CYP2C19 Supersomes, luciferin-H EGE luminescence, 30 min; inhibition, % at 5 µM; hit rate 21% among 96,000; AID 778;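 active = CYP2C19 inhibition above a set limit at 5 µM in the primary screen, cut at about 50% in these data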;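 also: plate controls were negative control wells for no effect and 2.5 mM tranylcypromine positive control for full effect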
Target sequence (P33261 whole entry, looked up): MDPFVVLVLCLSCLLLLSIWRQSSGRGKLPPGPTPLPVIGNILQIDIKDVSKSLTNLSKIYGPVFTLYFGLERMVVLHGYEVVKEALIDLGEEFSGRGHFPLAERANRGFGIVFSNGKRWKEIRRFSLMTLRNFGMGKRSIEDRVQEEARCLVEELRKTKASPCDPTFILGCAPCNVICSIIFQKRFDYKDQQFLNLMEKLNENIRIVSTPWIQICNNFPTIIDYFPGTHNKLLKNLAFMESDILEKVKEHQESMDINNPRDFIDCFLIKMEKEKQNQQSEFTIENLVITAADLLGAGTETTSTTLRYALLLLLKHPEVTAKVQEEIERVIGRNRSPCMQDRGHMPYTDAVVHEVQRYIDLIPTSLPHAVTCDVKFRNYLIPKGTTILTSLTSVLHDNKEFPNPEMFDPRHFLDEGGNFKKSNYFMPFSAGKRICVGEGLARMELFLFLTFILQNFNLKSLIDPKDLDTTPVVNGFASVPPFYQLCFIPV
Measles CPE = protection of cells from measles virus; Measles virus-infected cells, CPE protection, absorbance; protection (pct of control), % at 4 µM; hit rate 1.5% among 140,000; AID 841; in the data active = protection mostly above about 24%, no sharp cut-off; inactive = mostly below about 26%
CYP2C9 inhib = inhibitors of human CYP2C9; P11712; hit rate 20% among 96,000; CYP2C9 Supersomes, luciferin-H conversion, luminescence; inhibition, % at 5 µM; AID 777;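 active = blocking of liver enzyme CYP2C9 beyond about 50% at 5 µM, limit read from the data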
CYP2C19 act = cytochrome P450 2C19 (human) activation | P33261 | recombinant CYP2C19, luciferin-H EGE luminescence; hits give high values; 0 = fully inhibited enzyme, 1 = untreated enzyme | activation factor at 5 µM | 96,000 tested, under 10 active;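 active = activation factor of at least 2 at 5 µM in the primary screen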;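 also: 0 = wells with 2.5 mM tranylcypromine and 1 = vehicle-only wells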
CYP2C9 activ = increases human cytochrome P450 2C9 activity; AID 1024; activation factor at 5 µM; hit rate 1.4% among 96,000; P11712; recombinant CYP2C9, luciferin-H conversion, luminescence; hits give high values; factor 1 = untreated enzyme, 0 = blocked;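 active = activation factor of 2 or more for CYP2C9 at a 5 µM dose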;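 also: 0 = sulfaphenazole-blocked wells and 1 = vehicle-only wells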
* = called active by the depositor; / = no result given. Rows were chosen to be rich in hits. Some 22% of all compounds tested hit in one or more screens of this group.

SMILES	CYP2C19 inhib	Measles CPE	CYP2C9 inhib	CYP2C19 act	CYP2C9 activ
CCOc1ccc(-c2[nH]nc3c2C(c2ccc(O)cc2)C(C#N)=C(N)O3)cc1 (configuration not stated)	18	5	32	0.8	0.7
O=C(Nc1ccccc1O)c1ccc(Cl)cc1	1	4	-8	1	1.1
CC(C)(C)OC(=O)N1CCOCCOCCN(C(=O)OC(C)(C)C)CCOCCOCC1	-2	13	0	1	1
COc1ccccc1/C=N/NC(=O)C(C)Cn1cnc2ccccc21 (configuration not stated)	/	19	/	/	/
CCCCCn1c(SCC(=O)OC)nc2c1c(=O)[nH]c(=O)n2C	4	18	10	1	0.9
CC1(C)Cc2c(c(N3CCCCC3)[nH]c(=S)c2C#N)CS1	4	3	38	1	0.6
Cc1ccc(C)c2[nH]c(=O)c(C(c3nnnn3Cc3ccco3)N3CCc4ccccc4C3)cc12 (configuration not stated)	95*	18	81*	0	0.2
CCOC(=O)c1c(C)[nH]c(C)c1C(=O)COc1ccc(NC(=O)c2ccco2)cc1	88*	5	93*	0.1	0.1
COc1ccc(-c2nnc(SCC(=O)c3ccc(C)o3)o2)cc1	/	12	/	/	/
CCOC(=O)CC(N)c1ccc2c(c1)OCO2 (configuration not stated)	52*	3	8	0.5	0.9
O=C(CN1C(=O)CCS(=O)(=O)c2ccccc21)Nc1cccc(Cl)c1	/	14	/	/	/
Cn1nc(-c2ccc(Cl)cc2)nc2c(=O)n(C)c(=O)nc1-2	98*	4	93*	0	0.1
CCOC(=O)c1cc(C(O)(C(F)(F)F)C(F)(F)F)c(/N=C/N(C)C)o1	4	3	9	1	0.9
CC1CCCC(NC(=O)C2CCN(S(=O)(=O)N3CCCCCC3)CC2)C1C (configuration not stated)	/	18	/	/	/
COc1ccccc1OCc1nc(C#N)c(NCc2ccco2)o1	74*	7	80*	0.3	0.2
CCOC(=O)c1c(-c2cccs2)csc1NC(=O)c1ccncc1	36	3	30	0.6	0.7
CCC1=NC(c2ccc(OC)c(OC)c2)N(O)C1(C)C (configuration not stated)	/	10	/	/	/
CCN(CC)c1ccc(NC(=O)/C=C\c2ccccc2Cl)cc1	71*	0	-125	0.3	2.3*
CC1(C)CC(CCNC(=O)c2ccc(-n3cnnn3)cc2)CC(C)(C)N1	-3	30*	13	1	0.9
N#C/C(=C(/O)C(Cl)c1ccccc1)c1nc2ccccc2s1 (configuration not stated)	58*	7	77*	0.4	0.2
Cc1ccc(-c2cc(C(=O)Nc3nn[nH]n3)c3ccccc3n2)cc1	-14	30	12	1.1	0.9
CCCCn1c(NC(C)=O)c(C#N)c2nc3ccccc3nc21	11	2	14	0.9	0.9
CCN(CC)S(=O)(=O)c1cccc(-c2nnc(SCC(=O)c3ccc(Cl)s3)n2C)c1	71*	7	89*	0.3	0.1
Cc1cccc(Oc2cc(N)cc([N+](=O)[O-])c2)c1	60*	10	34	0.4	0.7
CC(C)CNS(=O)(=O)c1ccc(CCC(=O)Nc2ccc3c(c2)OCO3)cc1	5	16	38	1	0.6
CC1(C)Cc2c(c(N3CCOCC3)nc3sc4c(NCc5ccco5)nnnc4c23)CS1	61*	5	93*	0.4	0.1
COC(=O)C1=C(C)N(c2ccc(F)c(Cl)c2)C(=O)C1	41	34	52*	0.6	0.5
O=C(Oc1nsnc1N1CCOCC1)N1CCOCC1	-9	26	-9	1.1	1.1
O=C(c1c(Cl)cccc1Cl)N1CCN(c2ccccn2)CC1	37	16	63*	0.6	0.4
O=S1(=O)C=C(Sc2nc3cc(Cl)ccc3o2)c2ccccc21	66*	2	6	0.3	0.9
